Test [1] addresses Mitogen-activated protein kinase kinase kinase kinase 4 (Homo sapiens) (UniProt O95819). The following applies: at 1 µM.
The target of test [2] is Dual specificity mitogen-activated protein kinase kinase 1 (Homo sapiens) (UniProt Q02750). The following applies: at 0.1 µM.
Test [3] shares this target. The note with it: at 1 µM.
For test [4], the target named is Misshapen-like kinase 1 (Homo sapiens) (UniProt Q8N4C8). The following applies: at 0.1 µM.
For test [5] the target is unchanged. The note with it: at 1 µM.
Test [6] has as its target T1, Serine/threonine-protein kinase 4 (Homo sapiens) (UniProt Q13043).
T1 sequence (whole entry): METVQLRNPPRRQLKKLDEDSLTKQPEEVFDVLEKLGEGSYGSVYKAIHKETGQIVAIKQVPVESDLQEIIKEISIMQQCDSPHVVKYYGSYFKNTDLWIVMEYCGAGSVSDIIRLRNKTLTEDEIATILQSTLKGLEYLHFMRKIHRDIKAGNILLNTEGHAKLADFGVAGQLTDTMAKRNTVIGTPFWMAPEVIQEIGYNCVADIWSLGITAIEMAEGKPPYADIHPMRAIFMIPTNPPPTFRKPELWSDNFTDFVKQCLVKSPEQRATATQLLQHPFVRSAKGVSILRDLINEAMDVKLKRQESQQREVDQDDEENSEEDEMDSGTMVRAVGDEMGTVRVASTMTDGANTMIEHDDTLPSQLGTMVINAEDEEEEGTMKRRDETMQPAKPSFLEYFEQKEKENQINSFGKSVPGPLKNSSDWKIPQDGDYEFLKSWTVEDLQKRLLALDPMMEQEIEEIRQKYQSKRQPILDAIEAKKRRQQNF
The note with it: at 0.1 µM.

Test [7] concerns the target T1, Serine/threonine-protein kinase 4 (Homo sapiens). The note with it: at 1 µM.
The target in test [8] is T2, Serine/threonine-protein kinase 3 (Homo sapiens) (UniProt Q13188).
T2 sequence (whole entry): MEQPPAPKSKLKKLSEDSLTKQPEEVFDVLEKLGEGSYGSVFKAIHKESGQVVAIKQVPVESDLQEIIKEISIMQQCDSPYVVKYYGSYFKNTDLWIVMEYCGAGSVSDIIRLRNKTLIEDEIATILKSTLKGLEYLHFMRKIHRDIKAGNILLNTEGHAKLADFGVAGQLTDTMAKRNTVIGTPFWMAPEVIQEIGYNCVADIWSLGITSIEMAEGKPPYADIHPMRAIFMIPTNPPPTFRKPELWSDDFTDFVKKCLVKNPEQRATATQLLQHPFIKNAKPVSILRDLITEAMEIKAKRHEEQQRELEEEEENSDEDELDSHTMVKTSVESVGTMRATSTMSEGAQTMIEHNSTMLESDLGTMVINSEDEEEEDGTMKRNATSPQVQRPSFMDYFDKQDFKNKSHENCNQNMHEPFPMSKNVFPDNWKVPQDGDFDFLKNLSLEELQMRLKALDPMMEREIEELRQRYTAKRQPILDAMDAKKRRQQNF
The following applies: at 0.1 µM.

In test [9] the target is T2, Serine/threonine-protein kinase 3 (Homo sapiens). The note with it: at 1 µM.
The target of test [10] is Serine/threonine-protein kinase 26 (Homo sapiens) (UniProt Q9P289). The following applies: at 0.1 µM.
The target is the same in test [11]. The following applies: at 1 µM.
In test [12] the target is Serine/threonine-protein kinase PAK 1 (Homo sapiens) (UniProt Q13153). The following applies: at 0.1 µM.
Test [13] shares this target. The note with it: at 1 µM.
Test [14] deals with Serine/threonine-protein kinase PAK 2 (Homo sapiens) (UniProt Q13177). The following applies: at 0.1 µM.
Test [15] has the same target. The note with it: at 1 µM.
Test [16] addresses Serine/threonine-protein kinase PAK 3 (Homo sapiens) (UniProt O75914). The note with it: at 0.1 µM.
Test [17] has the same target. The following applies: at 1 µM.
Test [18] concerns the target Serine/threonine-protein kinase PAK 5 (Homo sapiens) (UniProt Q9P286). The following applies: at 0.1 µM.
The target is the same in test [19]. The note with it: at 1 µM.
Test [20] deals with Serine/threonine-protein kinase PAK 6 (Homo sapiens) (UniProt Q9NQU5). The following applies: at 0.1 µM.

Chain of Mitogen-activated protein kinase kinase kinase kinase 4 (Homo sapiens) (O95819 2-1239 limits assumed): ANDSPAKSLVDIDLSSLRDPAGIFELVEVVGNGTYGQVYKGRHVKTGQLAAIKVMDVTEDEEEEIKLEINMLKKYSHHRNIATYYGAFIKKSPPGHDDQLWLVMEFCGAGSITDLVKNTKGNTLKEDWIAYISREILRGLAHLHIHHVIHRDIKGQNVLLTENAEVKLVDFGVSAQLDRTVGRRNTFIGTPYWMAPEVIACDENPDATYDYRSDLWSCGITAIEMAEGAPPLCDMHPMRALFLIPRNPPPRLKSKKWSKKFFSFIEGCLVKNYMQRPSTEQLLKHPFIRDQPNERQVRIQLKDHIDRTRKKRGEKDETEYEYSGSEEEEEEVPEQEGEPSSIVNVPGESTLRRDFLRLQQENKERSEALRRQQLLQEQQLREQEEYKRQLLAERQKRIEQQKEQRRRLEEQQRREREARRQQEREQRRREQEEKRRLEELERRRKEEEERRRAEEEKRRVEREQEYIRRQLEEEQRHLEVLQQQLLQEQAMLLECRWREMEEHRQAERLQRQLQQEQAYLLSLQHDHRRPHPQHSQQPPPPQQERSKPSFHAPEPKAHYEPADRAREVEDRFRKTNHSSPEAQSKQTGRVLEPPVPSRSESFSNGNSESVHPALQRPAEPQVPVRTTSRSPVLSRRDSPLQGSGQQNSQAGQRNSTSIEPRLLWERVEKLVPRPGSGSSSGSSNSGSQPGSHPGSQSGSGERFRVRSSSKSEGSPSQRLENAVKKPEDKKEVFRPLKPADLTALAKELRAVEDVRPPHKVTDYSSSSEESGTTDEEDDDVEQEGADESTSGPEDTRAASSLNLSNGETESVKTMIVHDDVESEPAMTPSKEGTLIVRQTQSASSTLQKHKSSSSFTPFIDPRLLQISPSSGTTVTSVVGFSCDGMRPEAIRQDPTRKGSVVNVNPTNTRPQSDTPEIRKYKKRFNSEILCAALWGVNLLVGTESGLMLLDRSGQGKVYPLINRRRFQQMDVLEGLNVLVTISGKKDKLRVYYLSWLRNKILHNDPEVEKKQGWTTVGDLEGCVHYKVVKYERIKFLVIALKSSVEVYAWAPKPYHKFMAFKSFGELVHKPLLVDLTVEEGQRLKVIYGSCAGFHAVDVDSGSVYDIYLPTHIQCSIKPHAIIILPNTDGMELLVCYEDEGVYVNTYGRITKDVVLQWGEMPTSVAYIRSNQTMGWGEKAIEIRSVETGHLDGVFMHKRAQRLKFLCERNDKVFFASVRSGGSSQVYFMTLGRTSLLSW
Chain of Dual specificity mitogen-activated protein kinase kinase 1 (Homo sapiens) (Q02750 whole entry): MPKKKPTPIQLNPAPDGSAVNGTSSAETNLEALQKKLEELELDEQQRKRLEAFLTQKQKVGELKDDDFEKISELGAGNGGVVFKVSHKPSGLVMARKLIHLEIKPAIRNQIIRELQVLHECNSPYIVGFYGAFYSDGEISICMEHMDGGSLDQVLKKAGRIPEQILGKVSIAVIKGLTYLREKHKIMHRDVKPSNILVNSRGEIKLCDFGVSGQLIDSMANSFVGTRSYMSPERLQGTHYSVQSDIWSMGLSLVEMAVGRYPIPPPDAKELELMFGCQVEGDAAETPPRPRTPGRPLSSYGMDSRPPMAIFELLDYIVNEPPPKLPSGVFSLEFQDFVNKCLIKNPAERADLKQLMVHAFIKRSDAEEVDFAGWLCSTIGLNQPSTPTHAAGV
Chain of Serine/threonine-protein kinase PAK 5 (Homo sapiens) (Q9P286 whole entry, looked up): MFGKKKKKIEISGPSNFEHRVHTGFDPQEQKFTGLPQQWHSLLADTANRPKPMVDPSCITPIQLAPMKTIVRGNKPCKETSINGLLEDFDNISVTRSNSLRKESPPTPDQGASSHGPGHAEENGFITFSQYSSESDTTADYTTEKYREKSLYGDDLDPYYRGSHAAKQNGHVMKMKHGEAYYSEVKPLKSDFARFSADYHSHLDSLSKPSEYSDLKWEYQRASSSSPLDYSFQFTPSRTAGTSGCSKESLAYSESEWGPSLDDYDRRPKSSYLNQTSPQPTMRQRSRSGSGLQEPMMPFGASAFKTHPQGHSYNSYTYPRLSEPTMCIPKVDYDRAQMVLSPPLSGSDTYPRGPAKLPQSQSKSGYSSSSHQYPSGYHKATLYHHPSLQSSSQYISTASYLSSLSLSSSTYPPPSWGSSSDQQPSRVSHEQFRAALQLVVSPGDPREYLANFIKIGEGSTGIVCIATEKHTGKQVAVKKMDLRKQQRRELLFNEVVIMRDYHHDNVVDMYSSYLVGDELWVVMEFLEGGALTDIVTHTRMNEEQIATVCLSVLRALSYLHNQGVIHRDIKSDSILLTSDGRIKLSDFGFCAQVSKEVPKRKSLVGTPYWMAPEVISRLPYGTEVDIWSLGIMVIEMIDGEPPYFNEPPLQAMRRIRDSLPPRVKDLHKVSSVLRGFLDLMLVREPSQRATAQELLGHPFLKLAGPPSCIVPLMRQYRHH
Chain of Misshapen-like kinase 1 (Homo sapiens) (Q8N4C8 whole entry, looked up): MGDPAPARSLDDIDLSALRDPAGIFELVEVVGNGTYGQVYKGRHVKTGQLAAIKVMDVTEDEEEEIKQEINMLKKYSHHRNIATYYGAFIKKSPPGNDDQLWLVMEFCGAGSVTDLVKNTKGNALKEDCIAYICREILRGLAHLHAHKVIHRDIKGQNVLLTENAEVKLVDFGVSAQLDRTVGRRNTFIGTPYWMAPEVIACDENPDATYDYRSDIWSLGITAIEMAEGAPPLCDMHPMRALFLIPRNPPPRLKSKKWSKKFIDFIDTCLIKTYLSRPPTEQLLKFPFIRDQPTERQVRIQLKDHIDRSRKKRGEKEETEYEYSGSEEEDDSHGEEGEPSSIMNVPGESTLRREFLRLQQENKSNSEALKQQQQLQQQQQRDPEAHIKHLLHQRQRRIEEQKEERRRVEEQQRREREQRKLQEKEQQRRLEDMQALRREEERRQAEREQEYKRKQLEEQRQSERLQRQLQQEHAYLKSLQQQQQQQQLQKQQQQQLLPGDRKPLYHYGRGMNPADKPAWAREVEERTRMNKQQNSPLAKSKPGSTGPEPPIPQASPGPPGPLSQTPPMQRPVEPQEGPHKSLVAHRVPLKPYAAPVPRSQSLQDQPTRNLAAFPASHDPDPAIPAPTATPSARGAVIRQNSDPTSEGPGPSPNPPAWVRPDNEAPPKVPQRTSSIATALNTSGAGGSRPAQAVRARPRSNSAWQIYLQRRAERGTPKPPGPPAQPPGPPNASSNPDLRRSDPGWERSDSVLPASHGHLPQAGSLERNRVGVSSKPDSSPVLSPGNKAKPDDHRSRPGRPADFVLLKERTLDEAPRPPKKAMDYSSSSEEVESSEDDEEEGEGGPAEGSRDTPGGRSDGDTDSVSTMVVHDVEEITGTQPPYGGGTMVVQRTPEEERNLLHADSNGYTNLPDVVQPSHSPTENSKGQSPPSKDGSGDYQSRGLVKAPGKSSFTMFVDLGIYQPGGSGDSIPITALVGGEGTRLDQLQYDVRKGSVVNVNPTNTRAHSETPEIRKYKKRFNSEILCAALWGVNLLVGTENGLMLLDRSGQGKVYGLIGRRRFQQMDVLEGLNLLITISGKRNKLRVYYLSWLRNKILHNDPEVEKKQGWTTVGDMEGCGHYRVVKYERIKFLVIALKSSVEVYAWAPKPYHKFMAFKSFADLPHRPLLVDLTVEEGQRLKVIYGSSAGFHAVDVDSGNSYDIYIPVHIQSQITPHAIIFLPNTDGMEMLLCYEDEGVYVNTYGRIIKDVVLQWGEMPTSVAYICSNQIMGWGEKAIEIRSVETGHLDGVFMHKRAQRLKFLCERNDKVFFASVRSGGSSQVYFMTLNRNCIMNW
Chain of Serine/threonine-protein kinase PAK 1 (Homo sapiens) (Q13153 whole entry): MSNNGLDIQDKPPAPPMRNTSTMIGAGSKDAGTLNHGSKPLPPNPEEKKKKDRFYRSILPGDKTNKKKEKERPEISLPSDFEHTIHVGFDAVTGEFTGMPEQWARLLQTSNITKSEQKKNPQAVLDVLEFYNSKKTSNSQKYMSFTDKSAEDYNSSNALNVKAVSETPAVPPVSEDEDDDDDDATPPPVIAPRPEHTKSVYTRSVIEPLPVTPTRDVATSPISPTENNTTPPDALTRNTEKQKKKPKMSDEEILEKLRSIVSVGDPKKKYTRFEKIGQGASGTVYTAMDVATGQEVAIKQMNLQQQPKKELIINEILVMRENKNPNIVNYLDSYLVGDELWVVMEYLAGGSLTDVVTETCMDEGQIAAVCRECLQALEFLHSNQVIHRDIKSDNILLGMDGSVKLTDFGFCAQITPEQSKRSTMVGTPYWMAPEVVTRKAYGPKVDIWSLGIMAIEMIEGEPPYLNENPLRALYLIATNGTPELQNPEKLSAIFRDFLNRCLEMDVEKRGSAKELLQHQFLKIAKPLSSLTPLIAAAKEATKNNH
Chain of Serine/threonine-protein kinase PAK 2 (Homo sapiens) (Q13177 whole entry): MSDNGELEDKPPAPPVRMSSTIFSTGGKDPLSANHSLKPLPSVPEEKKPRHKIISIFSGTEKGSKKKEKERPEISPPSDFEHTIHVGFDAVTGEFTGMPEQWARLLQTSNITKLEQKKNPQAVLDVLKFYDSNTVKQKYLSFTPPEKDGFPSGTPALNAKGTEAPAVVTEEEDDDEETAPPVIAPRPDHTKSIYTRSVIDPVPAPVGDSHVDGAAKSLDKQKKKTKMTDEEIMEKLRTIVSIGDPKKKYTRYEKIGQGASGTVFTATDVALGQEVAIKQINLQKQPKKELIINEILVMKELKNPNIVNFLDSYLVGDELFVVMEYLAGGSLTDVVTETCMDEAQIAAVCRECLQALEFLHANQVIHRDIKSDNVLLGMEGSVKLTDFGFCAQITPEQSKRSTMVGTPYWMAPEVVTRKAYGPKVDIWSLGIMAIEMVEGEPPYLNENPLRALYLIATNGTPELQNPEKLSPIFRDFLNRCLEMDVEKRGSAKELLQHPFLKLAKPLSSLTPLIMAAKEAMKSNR

In general, inhibition refers to the drop in the measured response relative to a control, in per cent. Take `NS(=O)(=O)c1ccc(N/N=C2\C(=O)Nc3ccc4ncccc4c32)cc1`: the inhibition in [1] stood at 82.4%; in [2], 14.3%; in [3], 61.1%; in [4] it was 34.1%; in test [5] it was 76.2%; in test [6], 84.6%. Moreover, the inhibition in test [7] was determined as 89.5%; in test [8], 80.3%; in [9], 88.3%; in [10], 43.6%; in [11], 72.5%; in test [12], 5.44%. The inhibition in test [13] was 7.55%; in test [14], 1.04%; in [15] it was 3.9%; in [16], 2.76%; in test [17], 3.77%; in [18], -1.93%. Moreover, the values for the inhibition in test [19] and in test [20] were 3.21% and -4.05%, respectively.
For `COc1cc(Nc2nccc(Nc3ccc4c(C)n[nH]c4c3)n2)cc(OC)c1OC`, the inhibition in test [1] came out at 12.4%; in test [2], 2.25%; in test [3] it was 4.1%; in test [4], 2.58%; in test [5] it was 11%; in test [6], 5.05%. Moreover, the inhibition amounted to 7.86% in test [7]; 5.15% in [8]; 6.19% in test [9]; 1.12% in [10]; 3% in test [11]; 2.19% in test [12]. In addition, the inhibition in test [13] turned out to be 7.51%; in [14], 0.97%; in [15] it was 3.21%; in test [16], 2.53%; in test [17] it was 5.23%; in [18] it was 1.57%. Further, the inhibition in test [19] was 15.3%; in [20], -4.29%.
For the molecule `CCCN(CCS(C)(=O)=O)Cc1ccc(-c2ccc3ncnc(Nc4ccc(OCc5cccc(F)c5)c(Cl)c4)c3c2)o1`, the inhibition in test [1] amounted to 11.1%; in test [2], 1.53%; in test [3], 1.76%; in [4] it was 2.96%; in test [5], 7.61%; in [6], 2.67%. The inhibition turned out to be 4.13% in test [7]; 0.87% in [8]; 2.11% in test [9]; 0.58% in [10]; 2.97% in test [11]; 5.02% in test [12]. Besides, the inhibition came to 3.91% in test [13]; 0.72% in test [14]; 0.92% in test [15]; 1.58% in test [16]; 2.05% in [17]; 3.25% in test [18]. Moreover, the figures for the inhibition in test [19] and in [20] were 9.68% and -9.75%, respectively.
Consider `COC(=O)c1sc(-n2cnc3cc(OC)c(OC)cc32)cc1OCc1ccccc1C(F)(F)F`, for which the inhibition in test [1] worked out at 10.1%; in test [2] it was 5.37%; in [3], 4.96%; in [4], 5.47%; in [5], 11.2%; in test [6], 4.68%. Moreover, the inhibition in test [7] is 9.69%; in test [8] it was 5.78%; in test [9] it was 9.15%; in [10], -1.48%; in test [11] it was 0.54%; in test [12], 7.38%. In addition, the inhibition in test [13] is 9.12%; in [14], 1.91%; in test [15], 1.84%; in test [16], 3.84%; in [17], 4.18%; in [18] it was -1.22%. Also, the inhibition in [19] is -4.74%; in test [20], -7.92%.
For `Fc1cccc(COc2ccc(Nc3ncnc4sc(-c5ccco5)cc34)cc2Cl)c1`, the inhibition in [1] was determined as 6.92%; in test [2] it was 5.47%; in test [3], 3.29%; in test [4] it was 6.46%; in test [5] it was 7.36%; in [6], 4.94%. Besides, the inhibition was 8.32% in test [7]; 6.61% in test [8]; 8.59% in [9]; -1.76% in test [10]; 3.25% in test [11]; 5.72% in [12]. Further, the inhibition is 4.19% in test [13]; 1.79% in test [14]; 1.67% in test [15]; 5.17% in test [16]; 3.75% in test [17]; 2.39% in [18]. Moreover, the inhibition in [19] stood at 4.77%; in test [20], 1.93%.
Turning to `CC(C)COC(=O)c1ccc2c(c1)/C(=C/Nc1ccc(S(N)(=O)=O)cc1)C(=O)N2`, the inhibition in test [1] is 65.3%; in test [2] it was 3.79%; in test [3] it was 33.7%; in [4], 10.3%; in [5] it was 53.8%; in [6], 46.2%. Also, the inhibition in [7] was 81.5%; in [8], 34%; in test [9], 77.9%; in test [10] it was -0.24%; in test [11] it was 10.7%; in [12], -0.34%. Also, the inhibition in [13] is 1.52%; in [14], -2.84%; in test [15], 0.1%; in [16] it was -2.65%; in [17], -0.22%; in test [18] it was -0.7%. The inhibition in test [19] was 5.79%; in test [20] it was 11.9%.
Consider `[O-][S+]1CCN(Cc2ccc(-c3ccc4ncnc(Nc5ccc(OCc6cccc(F)c6)c(Cl)c5)c4c3)o2)CC1`, for which the inhibition in test [1] amounted to 9.56%; in test [2], 5.35%; in test [3] it was 4.93%; in test [4], 7.98%; in [5], 8%; in [6], 6.28%. The inhibition in test [7] worked out at 8.16%; in test [8] it was 8.11%; in [9], 9.49%; in test [10], 0.51%; in test [11] it was 2.07%; in [12], 8.29%. The inhibition in test [13] turned out to be 11.2%; in test [14], 2.04%; in test [15], 2.89%; in test [16] it was 6.22%; in test [17], 5.6%; in test [18], 3.4%. For the same molecule, the inhibition is 2.31% in test [19] and -2.88% in test [20].

Source of the values: ChEMBL document CHEMBL1961873, “Compounds: GSK PKIS; Assays: Nanosyn kinase panel” (2012).
